Results filed as inconclusive are left out. Calls of active or inactive are those of the source. Calls follow the shape of the dose curve; as a rule, active = well fitted inhibition curve with a large enough effect; inconclusive = small, poorly fitted or top-dose-only effect; inactive = no such curve, though single readings can be large or run the other way.
Target: RecQ-like DNA helicase BLM (Homo sapiens) (UniProt P54132)
Experiment: qHTS for Inhibitors of Bloom's syndrome helicase (BLM): Helicase DNA unwinding fluorescent orthogonal confirmatory assay for SAR
Conditions: fluorescence, orthogonal confirmation
Excerpt: Human RecQ DNA helicases participate in maintenance of genome stability and DNA repair. While other types of helicases have been explored as targets for drug development, members of the RecQ family have remained less well characterized. Mutations of the Bloom helicase gene have been associated with the rare human genetic disease called Bloom syndrome. […] Moreover, identified inhibitors can be used in cells and animal models to examine the consequences of inhibition on the survival of cancer cells where it has been shown that BLM plays an important role.
A fluorescence-based, biochemical assay in 1536 well format was developed to evaluate inhibition of BLM DNA unwinding activity. This assay was used to screen the MLPCN library. The resulting compounds were subjected to orthogonal and secondary biochemical assays to triage the initial hits, to classify compounds based on mode of action and to derive structure activity relationships (SARs) of candidate effectors. The data herein is the result of the Helicase DNA unwinding fluorescent orthogonal confirmatory assay. This fluorescent-based assay employs a purified BLM enzyme and utilizes gel electrophoresis to monitor the helicase-mediated unwinding of a fluorescently-labeled DNA substrate. For this assay decrease in the single-stranded DNA product band on the gel = inhibition of the BLM helicase activity. Inhibition is the desired outcome for this assay.
NIH Chemical Genomics Center [NCGC]
NIH Molecular Libraries Probe Centers Network [MLPCN]
Assay Submitter (PI): Opher Gileadi, Structural Genomics Consortium, University of Oxford, UK
Unwinding assay for the BLM helicase was carried out in a reaction buffer containing 50 mM Tris-HCl pH 7.5, 50mM NaCl, 2mM MgCl2, 2mM ATP, 1mM DTT, and 0.1 mg/ml BSA. Optimal substrate and enzyme concentrations as well as reaction times were determined experimentally. All reactions were performed at room temperature and terminated by the addition of loading buffer containing 20mM EDTA and 2.5% bromophenol blue. […] Substrate and product bands were quantified using ImageJ. […]

RecQ-like DNA helicase BLM (Homo sapiens), sequence (P54132 whole entry, looked up): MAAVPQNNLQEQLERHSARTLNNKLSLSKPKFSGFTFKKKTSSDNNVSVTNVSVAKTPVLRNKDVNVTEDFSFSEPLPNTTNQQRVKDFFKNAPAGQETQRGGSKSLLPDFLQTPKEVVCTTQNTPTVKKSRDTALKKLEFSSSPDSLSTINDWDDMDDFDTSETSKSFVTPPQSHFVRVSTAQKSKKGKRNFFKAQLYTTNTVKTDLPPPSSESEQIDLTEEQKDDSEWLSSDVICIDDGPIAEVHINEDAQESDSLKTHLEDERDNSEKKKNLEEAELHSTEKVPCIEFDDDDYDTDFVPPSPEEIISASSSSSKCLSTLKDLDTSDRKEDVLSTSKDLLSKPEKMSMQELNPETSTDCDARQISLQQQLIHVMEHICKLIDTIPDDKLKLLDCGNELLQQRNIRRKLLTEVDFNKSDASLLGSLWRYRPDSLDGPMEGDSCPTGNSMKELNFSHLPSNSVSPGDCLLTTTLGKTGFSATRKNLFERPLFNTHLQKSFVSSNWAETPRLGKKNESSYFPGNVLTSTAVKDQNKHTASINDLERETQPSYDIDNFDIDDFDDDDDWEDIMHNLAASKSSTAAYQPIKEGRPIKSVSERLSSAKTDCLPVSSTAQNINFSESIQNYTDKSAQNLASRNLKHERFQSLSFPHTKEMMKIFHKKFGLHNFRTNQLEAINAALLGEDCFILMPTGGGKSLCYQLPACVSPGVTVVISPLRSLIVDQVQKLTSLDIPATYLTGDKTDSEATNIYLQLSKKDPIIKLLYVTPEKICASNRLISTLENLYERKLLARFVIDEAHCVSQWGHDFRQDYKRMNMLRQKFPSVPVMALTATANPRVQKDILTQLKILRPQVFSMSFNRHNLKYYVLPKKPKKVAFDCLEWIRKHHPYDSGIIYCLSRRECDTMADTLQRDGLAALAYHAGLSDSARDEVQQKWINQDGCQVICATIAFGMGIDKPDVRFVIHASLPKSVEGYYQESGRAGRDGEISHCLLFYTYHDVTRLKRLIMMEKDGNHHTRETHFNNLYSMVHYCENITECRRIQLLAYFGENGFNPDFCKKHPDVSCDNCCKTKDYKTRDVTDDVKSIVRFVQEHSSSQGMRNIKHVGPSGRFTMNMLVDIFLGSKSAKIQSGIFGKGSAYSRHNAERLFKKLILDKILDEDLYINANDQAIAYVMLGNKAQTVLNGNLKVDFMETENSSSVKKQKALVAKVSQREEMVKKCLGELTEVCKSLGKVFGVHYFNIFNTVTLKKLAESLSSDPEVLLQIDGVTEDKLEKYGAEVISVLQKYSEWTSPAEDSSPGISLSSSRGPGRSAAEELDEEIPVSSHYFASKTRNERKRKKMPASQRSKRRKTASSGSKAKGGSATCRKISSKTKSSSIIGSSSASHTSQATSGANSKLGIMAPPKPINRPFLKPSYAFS

Structure (SMILES)	Potency
N#Cc1ccc(NC(=O)Nc2nnc(-c3ccncc3)s2)cc1Br	1120 nM (active)
N#Cc1ccc(NC(=O)Nc2nnc(-c3ccncc3)s2)cc1Cl	1580 nM (active)
N#Cc1ccc(NC(=O)Nc2nnc(-c3ccncc3)s2)cc1C(F)(F)F	5620 nM (active)
